Records with an inconclusive call do not appear. Active and inactive are the calls of the source. Calls come from the whole dose curve.
Assay: qHTS assay to identify small molecule agonists of the endoplasmic reticulum stress response signaling pathway - cell viability counter screen (AID 1159517);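 note: HeLa cells carrying an ER stress response element beta-lactamase reporter; nearly all actives have a fitted effect of over 50% in size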
Conditions: ESRE-bla HeLa viability, CellTiter-Glo luminescence, 5 h; series mostly up to 61 µM; activity change, negative = cytotoxicity: at the top concentration
Outline: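 Steps: seed 1,500 ESRE-bla HeLa cells per well; incubate overnight at 37 C, 5% CO2; add compounds in DMSO for 5 hr; run FRET substrate 2 hr RT; add CellTiter-Glo, wait 30 min, read luminescence.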
% is set by controls: 0 for no effect and ±100 for the full control effect.

Structure (SMILES)	activity change, negative = cytotoxicity
Cc1nc(C)c(C)nc1C	-14.8% (inactive)
Cc1cc(C)c(C)c(O)c1	21.9% (inactive)
Cc1ccc(S(=O)(=O)NC(=O)NC2CCCC2)cc1	-0.631% (inactive)
OCCc1ccncc1	0.955% (inactive)
C=C(C)C(=O)OCCCCCCCCCCOC(=O)C(=C)C	-1.98% (inactive)
CCC1=C(C)CN(C(=O)NCCc2ccc(S(=O)(=O)NC(=O)NC3CCC(C)CC3)cc2)C1=O (centres undefined)	0.691% (inactive)
Cc1ccc(Cl)c(OCC(O)CNC(C)(C)C)c1 (centres undefined)	-4.22% (inactive)
O=C(C1CCCCC1)N1CC(=O)N2CCCc3ccccc3C2C1 (centres undefined)	1.14% (inactive)
N#CCCCC(C#N)CCC#N (centres undefined)	-20.6% (inactive)
C[C@H](CN1CCCC1)C(=O)c1ccc(C(F)(F)F)cc1	-3.4% (inactive)
Clc1nc2ccccc2nc1Cl	0.346% [at 78.8 µM] (inactive)
CC(C)NC(=O)c1ccccc1N	-13.3% (inactive)
CCCc1nc(C)c2c(=O)[nH]c(-c3cc(S(=O)(=O)N4CCN(CC)CC4)ccc3OCC)nn12	-17.2% (inactive)
Cc1cccc(C)c1NC(=O)CN1CCCC1	-1.19% (inactive)
CC(COc1ccccc1)NC(C)C(O)c1ccc(O)cc1 (centres undefined)	16.7% (inactive)
NCCOCCOCCN	-21.5% (inactive)
C=CC(=O)OCCCCCCCCCC	1.98% (inactive)
Nc1ccc(F)cc1F	18.9% [at 78.8 µM] (inactive)
O=c1[nH]nc(-c2ccc([N+](=O)[O-])o2)o1	7.49% (inactive)
CCN(CC)CC(=O)OCC(=O)[C@@]1(O)CC[C@H]2[C@@H]3CCC4=CC(=O)CC[C@]4(C)[C@H]3[C@@H](O)C[C@@]21C	-2.03% (inactive)

Structure (SMILES)	activity change, negative = cytotoxicity
CCOC(OCC)OCC	-23.7% (inactive)
Cc1ccc2ccccc2c1[N+](=O)[O-]	8.83% (inactive)
C=CC(C)CCC=C(C)C (centres undefined)	0.173% (inactive)
COC(=O)/C=C/C(C)=C\C=C\C(C)=C\C=C\C=C(C)\C=C\C=C(C)\C=C\C(=O)O	11.4% (inactive)
CO[C@@H]1COCC[C@@H]1N[C@@H]1CC[C@@](C(=O)N2CCc3ncc(C(F)(F)F)cc3C2)(C(C)C)C1	2.81% (inactive)
CCCC(=O)OCc1ccccc1	2.94% (inactive)
c1ccc(CCNc2nc(-c3ccccc3)cs2)cc1	-4.12% (inactive)
C[C@]12CCC(=O)C=C1[C@@H]1C[C@@H]1[C@H]1[C@@H]3[C@@H]4C[C@@H]4[C@@]4(CCC(=O)O4)[C@@]3(C)CC[C@@H]12	10.3% (inactive)
O=C(OC1C[C@H]2CC[C@@H](C1)[N+]21CCCC1)C(O)(c1ccccc1)c1ccccc1 (some centres undefined)	15% (inactive)
N#Cc1ccc(CC(=O)c2cccc(C(F)(F)F)c2)cc1	-12.6% (inactive)
CC(CC(C#N)(c1ccccc1)C(C)C)N(C)C (centres undefined)	9.31% (inactive)
O=C(NC1CCN(CCc2c[nH]c3ccccc23)CC1)c1ccccc1	1.16% (inactive)
CCCCOC(=O)C(C)Oc1ccc(Oc2ccc(C(F)(F)F)cn2)cc1 (centres undefined)	18% (inactive)
O=C(N[C@@H](Cc1ccccc1)[C@@H](O)C(=O)N1C[C@@H](O)[C@@H](O)C1)c1cc2cc(Cl)ccc2[nH]1	0.202% (inactive)
CC1(C)C(=O)NC(=O)N1CO	5.28% (inactive)
CCOc1cc(OCC)c(C(C)=O)cc1OCC	5.28% (inactive)
OCCOc1cccc(OCCO)c1	5.24% (inactive)
CC(C)=CCC/C(C)=C/C=N/O	4.44% (inactive)
CC(=O)Nc1ccn(C2COC(COC(=O)c3ccccc3)O2)c(=O)n1 (centres undefined)	5.94% (inactive)
